High-throughput results: PubChem BioAssay, National Center for Advancing Translational Sciences (NCATS)
Shown are actives, neighbours in structure and some others; about 21% of the full set was active somewhere.
Pf growth 48h – P. falciparum growth inhibition at 48 hours (one generation) | P. falciparum luciferase growth in erythrocytes, 48 h | Potency, µM (doses to about 28.7 µM), hits mostly inhibitors | 310,000 tested, 5.9% active
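Here the parasites carry a stable luciferase gene and grow inside erythrocytes in Albumax-based RPMI medium with compound for one erythrocytic cycle. Activity is scored as loss of luminescent signal.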
HCV inh – inhibitors of hepatitis C virus infection. Huh7.5.1 HCVcc-Cre infection, luciferase reporter, 44 h. Potency, µM (highest dose often 41.8 µM), hits mostly inhibitors. 340,000 tested, 3.4% active. AID 651820
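1,000 cells/well; 4 h culture; + compound; + HCVcc-Cre (~0.5 moi); 44 h; luciferase substrate, RT 15 min; read 15 sec.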
Pf growth 96h – P. falciparum growth inhibition at 96 hours | AID 504834 | P. falciparum luciferase reporter growth, 96 h | 320,000 tested, 6.9% active | Potency, µM (titrated, usually from 28.7 µM), most hits filed as inhibitors
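Parasite growth measured via integrated firefly luciferase reporter in P. falciparum. Infected erythrocytes at 2% hematocrit, 0.05% parasitemia final were treated 96 hours at 37 C under 5% CO2, and luminescence was read.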
Shiga inhibitor – Shiga toxin inhibition. Vero cells, Shiga toxin protein synthesis inhibition reporter. inhibition, % at 38.7 µM. 290,000 tested, 9.2% active. AID 2315; in the data active = inhibition mostly above about 28%, no sharp cut-off; inactive = mostly below about 43%
AMA1 RON2 block – inhibitors of Plasmodium falciparum AMA1-RON2 interaction; AlphaScreen AMA1-biotinylated RON2 peptide binding; Potency, µM (highest dose often 58.2 µM), actives largely listed as inhibitors; 360,000 tested, 0.2% active; AID 720542; note: nearly all actives have a fitted effect of over 45% in size
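AMA1 (3D7) with his tag at 25 nM final met compounds first, then biotinylated RON2 peptide at 25 nM; detection used donor plus acceptor beads, 10 µg/mL apiece, read by AlphaScreen after 30 min at room temperature.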
CHX counter – counter-screen hit for Shiga toxin inhibitors, cycloheximide | cell reporter, cycloheximide protein synthesis inhibition counterscreen | max response, % | 300,000 tested, 12% active | AID 2314; in the data active = max response mostly above about 13%, no sharp cut-off; inactive = mostly below about 14%; note: read at 38.3 µM for the half of the compounds with a filed dose
Large screens that a line does not name were inactive. Unless noted, calls come from the whole dose curve; as a rule, active = well fitted curve in the direction sought with a large enough effect; inconclusive = small, poorly fitted or top-dose-only effect, or another doubt; inactive = no such curve, though single readings can be large; an effect the other way counts as inactive or inconclusive.

CCNc1ccc(C(=O)NN=C2CCCC2)cc1[N+](=O)[O-]	Pf growth 96h inconclusive
CCOC(=O)c1cc(-c2ccccc2)sc1NC(=O)C(C)(C)C	Pf growth 48h 9.28µM, Pf growth 96h inconclusive
CC1(C)CC[C@]2(C(=O)O[C@@H]3O[C@H](CO)[C@@H](O)[C@H](O)[C@H]3O)CC[C@]3(C)C(=CCC4[C@@]5(C)CC[C@H](O[C@@H]6O[C@H](C(=O)O)[C@@H](O[C@H]7OC[C@@H](O)[C@@H](O)[C@@H]7O)[C@H](O)[C@H]6O)C(C)(C)C5CC[C@]43C)[C@@H]2C1 (stereo partly drawn)	none (no result: Pf growth 48h, Pf growth 96h, Shiga inhibitor, CHX counter)
COc1cccc(/C=N/NC(=O)CNC(=O)c2ccc(S(=O)(=O)N3CCCC3)cc2)c1OC	none
COc1ccc(S(=O)(=O)N2CCC(C(=O)Oc3ccc(C)cc3)CC2)cc1OC	none (no result: Shiga inhibitor, CHX counter)
COCCn1c(SCc2ccccc2Cl)nc2c1c(=O)[nH]c(=O)n2C	none
COCCN1C(=O)C(CC(=O)Nc2ccccc2)SC1=Nc1ccc(OC)cc1 (stereo not drawn)	Pf growth 96h inconclusive (no result: Pf growth 48h)
Cc1ccc(C)c(OCCn2nnc3ccccc32)c1	Shiga inhibitor 34, CHX counter 33
O=C(Nc1nc(-c2ccccn2)cs1)c1cc2ccccc2o1	Pf growth 48h inconclusive, HCV inh inconclusive, Pf growth 96h inconclusive, Shiga inhibitor 58, CHX counter 42
S=C(NCCc1ccccc1)N1CCN(Cc2ccccc2)CC1	HCV inh inconclusive, AMA1 RON2 block inconclusive, CHX counter 31
CCOC(=O)N1CCC(N(CCN(C)C)C(=S)Nc2cccc(C)c2)CC1	none
CC(C)NC(=O)C1(C)CSCC(=O)N1CCCN1CCOCC1 (stereo not drawn)	none (no result: Pf growth 48h, HCV inh, Pf growth 96h, Shiga inhibitor, CHX counter)
Cc1occc1C(=O)NNC(=O)c1ccccc1C(=O)O	Shiga inhibitor 69.3, CHX counter 24.1
Cc1ccc(CNC(=O)COc2ccccc2-c2ccccc2)cc1	Pf growth 96h 10µM
CN(C)S(=O)(=O)Oc1cccc(C(=O)Nc2ccc(Cl)cc2)c1	HCV inh 10µM, Shiga inhibitor 153, CHX counter 45
CCC1(C2=CCCCC2)C(=O)NC(=S)N=C1N (stereo not drawn)	none (no result: Pf growth 48h, Pf growth 96h, Shiga inhibitor, CHX counter)
CCOc1ccc(C(C)(C)C)cc1S(=O)(=O)n1nc(C)cc1C	Pf growth 48h 4.7µM, HCV inh inconclusive, Pf growth 96h 8.3µM
CCCCOc1ccc(-c2nnc(-c3ccncc3)o2)cc1	Pf growth 48h inconclusive, HCV inh inconclusive, CHX counter 16.5
CSC(=Nc1ccccc1)C(C#N)c1nc2ccccc2[nH]1 (stereo not drawn)	Pf growth 48h inconclusive, Pf growth 96h inconclusive
Cc1nc2cc(NC(=O)c3ccco3)ccc2n1C	CHX counter 24
CC1CCN(c2c(NCc3ccc(C(=O)NCc4ccco4)cc3)c(=O)c2=O)CC1	Pf growth 96h inconclusive
CN1CCN(C(=O)c2ccc(CSc3ccc(Cl)cc3)cc2)CC1	HCV inh inconclusive
Cn1c(CCNC(=O)c2ccco2)nc2cc(NC(=O)C3CCCCC3)ccc21	Pf growth 96h inconclusive, Shiga inhibitor 37, CHX counter 12
Cc1nc(C)c(C(=O)OCC(=O)NCc2ccccc2)s1	none (no result: Shiga inhibitor, CHX counter)
CC(=O)NS(=O)(=O)c1ccc(NC(=S)NC(=O)Cc2ccccc2)cc1	none
CCOC(=O)c1ccc(N2CCN(C(C)=O)CC2)c(NC(=O)c2cccnc2)c1	none
CCOc1ccccc1NC(=O)c1ccc2c(c1)C(=O)N(CC1CCCO1)C2=O (stereo not drawn)	Pf growth 96h 15µM
O=C(Nc1ccc(Cl)c(Cl)c1)Nc1nnc(CSc2ccccc2)s1	Pf growth 48h 4.7µM, HCV inh inconclusive
Cc1cc(C(=O)N/N=C/c2cc([N+](=O)[O-])ccc2O)c2ccccc2n1	Pf growth 48h 9.3µM, HCV inh inconclusive, Pf growth 96h inconclusive, AMA1 RON2 block inconclusive
Cc1ccccc1OCCCC(=O)Nc1ccc(N2CCOCC2)cc1	HCV inh inconclusive
CC(C)C(NC(=O)C(c1ccccc1)c1ccccc1)c1nc2ccccc2[nH]1 (stereo not drawn)	Pf growth 48h 9.28µM (no result: Pf growth 96h)
COc1ccc(Nc2n[nH]c(C)c2[N+](=O)[O-])cc1	Shiga inhibitor 100, CHX counter 32
CSCCOC(=O)C1=C(C)Nc2ccc(C)cc2S1	Pf growth 96h inconclusive, CHX counter 13.8 (no result: Pf growth 48h)
COc1ccccc1NC(=O)/C(C#N)=C/c1ccc(OCCN2CCOCC2)c(OC)c1	none
COc1ccccc1CN1CC(C(=O)NCCC2=CCCCC2)CCC1=O (stereo not drawn)	Pf growth 96h inconclusive
CC(/C=N/NC(=O)c1cc(C(C)C)[nH]n1)=C\c1ccccc1	HCV inh inconclusive
Cc1cc(C)c(C(=O)NCCCN2CCOCC2)c(C)c1	Pf growth 96h inconclusive
O=C(Nc1ccc2nc(-c3ccccc3)[nH]c2c1)c1cccs1	HCV inh inconclusive, Pf growth 96h inconclusive, CHX counter 32 (no result: Pf growth 48h)
CC1CCC(C(C)C)C(OC(=O)Cn2c(COc3ccccc3)[n+](C)c3ccccc32)C1 (stereo not drawn)	Pf growth 48h 1.7µM, HCV inh 13µM, Pf growth 96h 2.3µM
Cc1ccc(S(=O)(=O)N2CCC(C(=O)OCC(=O)Nc3cc(S(C)(=O)=O)ccc3Cl)CC2)cc1C	none
CC(C)c1onc(C(=O)N2CCN(c3ccccc3)CC2)c1[N+](=O)[O-]	Pf growth 48h 5.22µM, Pf growth 96h inconclusive
C=CCC1(CC=C)CCCN1C(=O)Cn1nnnc1CN(C)C(C)C	Pf growth 96h inconclusive
COCCCNC(=S)N1CCN(c2nc(-c3ccc(Cl)cc3)cs2)CC1	none (no result: Pf growth 48h, HCV inh, Pf growth 96h, Shiga inhibitor, CHX counter)
CC(C)Oc1ccc(/C(O)=C2/C(=O)C(=O)N(CCN3CCOCC3)C2c2ccccc2)cc1 (stereo not drawn)	Shiga inhibitor 112, CHX counter 25 (no result: Pf growth 96h)
CN(C)CCC1(c2ccccc2)CCN(C)C1=O (stereo not drawn)	none (no result: Pf growth 48h, HCV inh, Pf growth 96h, Shiga inhibitor, CHX counter)
COC(=O)CN1C(c2ccc(Cl)cc2)=Nc2ccc(Cl)cc2C1c1ccccc1 (stereo not drawn)	Pf growth 48h 2.6µM, HCV inh inconclusive, Pf growth 96h 3.3µM
O=C(c1ccc(Cl)cc1)N1N=CCC1(O)c1ccc(Cl)cc1 (stereo not drawn)	CHX counter 22
COc1ccc2o/c(=N\O)c(C(=O)Nc3ccc(C)cc3)cc2c1	HCV inh 10µM
O=C(O)c1ccccc1C(=O)c1cccs1	none
CC(=O)Nc1ccc(-c2ccc3nnc(C)n3n2)cc1	Pf growth 96h inconclusive, AMA1 RON2 block inconclusive
Cc1cccc(/C=C\c2nc3ccccc3c(=O)[nH]2)c1	Shiga inhibitor 93, CHX counter 70
COc1nnc(-c2ccc(C)c(S(N)(=O)=O)c2)c2ccccc12	HCV inh inconclusive, Pf growth 96h 2.9µM (no result: Pf growth 48h)
COc1ccc(C(=O)NNC2=Nc3cccc4cccc2c34)cc1	Pf growth 48h inconclusive, HCV inh inconclusive
Clc1cncc(Cl)c1N/N=C/c1ccncc1	Pf growth 48h inconclusive, HCV inh inconclusive, Pf growth 96h 1.2µM
Cc1ccc(S(=O)(=O)N2CCC[C@H]2C(=O)Nc2ccc(F)cc2C)cc1	none (no result: Pf growth 48h, Pf growth 96h, Shiga inhibitor, CHX counter)
Cc1oc(-c2cccc(Cl)c2)nc1CN1CCC(C(=O)NCCCN2CC(C)CC(C)C2)CC1 (stereo not drawn)	Pf growth 48h 7.38µM, HCV inh 1.12µM
COc1ccc(Cn2c(C3CC3)nc3ccc(NC(=O)C4CC4)cc3c2=O)cc1	HCV inh inconclusive, Shiga inhibitor 84, CHX counter 24
